Test results: PubChem BioAssay (NCI)
This is part of a sample that, as a whole, favours compounds with a hit. Of some 83,000 tested, about 20% had one in any assay.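 Method: cells in 96-well plates; compound added at one concentration; 48 h incubation; percent growth measured; values under 10 scored active.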 Values without a mark were called inactive. Activity calls are given as the source filed them.

Key:
Assay in all cases: NCI-60 one-dose screen, 48 h (100 = growth as untreated, 0 = no growth, -100 = all killed)
Conditions in all cases: 10 µM unless noted
[1] = test system: T-47D breast
[2] = test system: BT-549 breast
[3] = test system: MDA-MB-435 melanoma
[4] = test system: SW-620 colon
[5] = test system: MCF7 breast
[6] = test system: HCT-116 colon
[7] = test system: HCC-2998 colon
[8] = test system: KM12 colon

Row | Structure (SMILES) | growth [1] | growth [2] | growth [3] | growth [4] | growth [5] | growth [6] | growth [7] | growth [8]
1 | COc1cccc(-c2nn(-c3ccccc3)cc2-c2ccnc(NCCCNS(=O)(=O)c3ccc(Br)cc3)c2)c1 | 18.5% | 73% | 54.3% | 69.7% | 29.6% | 40.8% | 46% | 44.1%
2 | Cc1cc(Cl)c2c(N(C)C)cccc2n1 | 94.7% | 98.3% | 106% | 88.7% | 79.3% | 92.3% | 97.1% | 109%
3 | O=S(=O)(NCCNc1cc(-c2cn(-c3ccccc3)nc2-c2cccc(O)c2)ccn1)c1cccc(F)c1 | 11.6% | 48% | 43.5% | 19.1% | 21.4% | 23.2% | -15.6% (active) | 31.1%
4 | N#Cc1c(-c2ccc(O)cc2)c2c(N)nn(-c3ccccc3)c2[nH]c1=O | 112% | 111% | 108% | 102% | 101% | 108% | 110% | 102%
5 | CN1CCN(c2nc(-c3csc(-c4cccs4)n3)cc3ccccc23)CC1 | 52.1% | 70.4% | 12.2% | 9.06% (active) | 40.8% | 46.7% | -38.2% (active) | 5.42% (active)
6 | CC(=O)n1c(/C(C#N)=C/c2ccc(N(C)C)cc2)cc2ccccc21 | 35.8% | 17.7% | 2.22% (active) | 24.6% | 20.1% | 27.7% | 50.5% | 31.6%
7 | COc1ccc(C2=NN(c3nc(-c4ccc(OC)cc4)c(C#N)c(=O)n3C)C(=O)CC2)cc1 | 92.4% | 107% | 109% | 108% | 92% | 97.4% | 91.8% | 107%
8 | N=C(N)N=Nc1ccc(O)cc1 | 98.8% [100 µM] | 19.3% [100 µM] | 80.4% [100 µM] | 58.9% [100 µM] | 9.71% [100 µM] (active) | 48% [100 µM] | 54.6% [100 µM] | 89.7% [100 µM]
9 | Cc1csc(-c2ccc3c(c2)COC3(CCCN(C)C)c2ccc(F)cc2)c1 (stereo not drawn) | -37.5% (active) | 76.6% | -30.3% (active) | 22.7% | 17.1% | -26.7% (active) | -50.7% (active) | 14.4%
10 | Cc1nnc2nc(N)[nH]n2c1=O | 96.1% | 99.6% | 113% | 107% | 97.9% | 101% | 102% | 96%
11 | CC(C)(C)c1ccc(OCCCCCCCN2CCNCC2)cc1 | 6.54% (active) | 69.7% | 50.8% | -31.9% (active) | -20.1% (active) | -1.04% (active) | -4.86% (active) | 36.1%
12 | COc1ccc2nc(-c3cc(-c4cc(OC)c(OC)c(OC)c4)n[nH]3)[nH]c2c1 | -31.2% (active) | 3.56% (active) | -25.4% (active) | 21% | -6.38% (active) | 12.7% | 49.6% | -30% (active)
13 | NCCNc1nc(-c2ccccc2)nc2nc(-c3ccccc3)oc12 | 81.7% | 97.7% | 92.2% | 51% | 81.2% | 54.7% | 98.6% | 98.8%
14 | C=C(C)[C@@H]1CC[C@]2(C)[C@H](CC=C3[C@@H]4CC(C)(C)CC[C@]4(C(=O)OC)CC[C@]32C)[C@@]1(C)CC/C(N)=N/O | 6.99% (active) | 63.7% | 80.5% | 67.6% | 3.92% (active) | 18.5% | -53% (active) | 61%
15 | COc1cc(-c2nc(-c3ccccc3)c(-c3ccccc3)[nH]2)cc(OC)c1O | 6.06% (active) | 11.5% | -23.2% (active) | -37.2% (active) | -85.8% (active) | -2.7% (active) | -55.2% (active) | -52.9% (active)
16 | CC(=O)OC(C)COc1ccc(-c2ccccc2)cc1 (stereo not drawn) | 88.6% | 98.6% | 98.6% | 100% | 103% | 81.2% | 104% | 98.8%

Row | Structure (SMILES) | growth [1] | growth [2] | growth [3] | growth [4] | growth [5] | growth [6] | growth [7] | growth [8]
17 | NC1=C(C/C(N)=N\O)C(c2ccccc2Cl)c2c(ccc3ccccc23)O1 (stereo not drawn) | 84.8% | 89.3% | 3.52% (active) | 63.1% | 68.5% | 83.8% | 97.1% | 67.5%
18 | CC(C)(C)c1cc(-n2c(-c3ccc(Cl)cc3)nc3cc(C(=O)Nc4ccc(Cl)cc4)ccc32)n[nH]1 | 25.2% | 58.7% | 73.3% | 55.9% | 38.5% | 28.2% | 63.9% | 25.9%
19 | CC1(n2nnnc2N2CCCN(c3ncccc3N)CC2)CCC1 | 101% | 99.4% | 99.5% | 104% | 95.5% | 84.1% | 108% | 102%
20 | COc1ccc2c(c1)c1nc3cc(C)c(C)cc3nc1n2CCN(C)C | 25.3% | 56% | 18.1% | -66.1% (active) | -69.9% (active) | -70.1% (active) | 20.5% | 18%
21 | CC1=CC(=O)N(c2cccc3c(N4C(=O)C=C(C)C4=O)cccc23)C1=O | 30.1% | 99.7% | 80.6% | 14.3% | 57.7% | 17.8% | 105% | 106%
22 | COc1cc2c(cc1-c1c(C)noc1C)ncc1nc(C3CCCCC3)n([C@@H](C)COC(F)F)c12 | 25% | 52.9% | 28.2% | 59.2% | 12.1% | 24.8% | 50.5% | 35.9%
23 | COc1ccc(/C=C/C(=O)NCC(C)O)cc1 (stereo not drawn) | 97.2% | 97.6% | 104% | 101% | 94.9% | 91.3% | 100% | 99.9%
24 | Nc1c2c(nc3ccc(Cl)cc13)CC(c1ccccc1)CC2=O (stereo not drawn) | 54.1% | 39.8% | -39.7% (active) | 24.8% | 19% | 20.3% | 67.3% | 26.4%
25 | COc1cc(/C=N/NC(=S)NNC(=S)NC2CCCCC2)cc(OC)c1OC | 69.9% | 105% | 98.8% | 104% | 92.4% | 104% | 112% | 95.1%
26 | C[C@@H](C(=O)O)c1ccc2c3cc(Cl)ccc3n(Cc3cc(=O)oc4ccc(Cl)cc34)c2c1 | 86.8% | 86.7% | 104% | 107% | 90.7% | 87.8% | 101% | 99%
27 | Nc1c(C(=O)Nc2cccc(Cl)c2)sc2ncc(Cl)cc12 | 49.6% | 68.8% | 77.5% | 66.6% | 84% | 19.6% | 78.2% | 63.3%
28 | COC(=O)C(Cc1ccccc1)n1cc(COc2nc(Cl)nc(Nc3ccc(Cl)cc3)n2)nn1 (stereo not drawn) | 78.9% | 99.6% | 105% | 99.8% | 78.1% | 100% | 101% | 96.5%
29 | COc1ccc(C(=O)/C=C/c2cc(-c3cc(OC)c(OC)c(OC)c3)n[nH]2)cc1OC | -2.5% (active) | -51.6% (active) | -71.6% (active) | -64% (active) | -39.6% (active) | -88.7% (active) | -77.2% (active) | -86.7% (active)
30 | C/C(=N\Nc1cc(C)c2cc(C)ccc2n1)c1ccccn1 | -50.4% (active) | 21.2% | -89.4% (active) | -81.3% (active) | -76.1% (active) | -72.6% (active) | -25.9% (active) | -46.9% (active)
31 | COC(=O)[C@]12CC[C@@H](C)[C@H](C)[C@@H]1C1=CC[C@@H]3[C@@]4(C)C[C@@H](OC(C)=O)[C@H](O)[C@@](C)(COC(C)=O)[C@@H]4[C@H](O)C[C@@]3(C)[C@]1(C)CC2 | -66.3% (active) | -85.8% (active) | -81.7% (active) | -80.9% (active) | -78.7% (active) | -69.5% (active) | -89.7% (active) | -75.4% (active)
